# Laboratory results taken from the supplement of paper PMC9135407.
# Where “and” joins values, the source holds several entries; their conditions need not be identical. Equal values may be shown once. Where a name gives a salt, the structure may show the parent alone. Hit rate of the full screen: of about 5,800 compounds, about 620 (11%) showed activity. Shown is part of a subset that was picked to be rich in actives. A number with no mark means an inactive call.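 How the source made its calls: active = score above a cut-off or among the top three wells of a plate; in these data no inactive exceeds 0.85.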
# System: primary human hepatic stellate cells (donor 1)
# Test: scaled lipid accumulation score (0 = DMSO-like, 1 = nortriptyline-like); higher = stronger HSC inactivation (lipid re-accumulation), active = hit call of the paper
# Conditions: 48 h
# [1] = library stock concentration: 2 mM
# [2] = library stock concentration: 3.33 mM
# [3] = library stock concentration: 10 mM
# [4] = library stock concentration: 80 uM
# [5] = library stock concentration: 400 uM
# [6] = library stock concentration: 1 mM
# [7] = library stock concentration: 5.2 mM
smiles,measurement,setting,value
Cn1cc(C2=C(c3c4n(c5ccccc35)CCC(CN)C4)C(=O)NC2=O)c2ccccc21 (configuration not stated) [Bisindoylmaleimide X HCl salt (Ro 31-8425) (2 mM)],scaled lipid accumulation score,[1],≤ 0
"NCCCn1cc(C2=C(c3c[nH]c4ccccc34)C(=O)NC2=O)c2ccccc21 [Bisindolylmaleimide III, Hydrochloride]",scaled lipid accumulation score,[2],≤ 0
Cn1cc(C2=C(c3cn(CCCSC(=N)N)c4ccccc34)C(=O)NC2=O)c2ccccc21 [Ro 31-8220 Mesylate],scaled lipid accumulation score,[2],≤ -0.009
same,scaled lipid accumulation score,[3],0.514
Cn1cc(C2=C(c3ccc(Cl)cc3Cl)C(=O)NC2=O)c2ccccc21 [listing 1 of 5 here],scaled lipid accumulation score,[3],1.22 (active)
CCCCn1c2ccc(O)cc2c2c3c(c(-c4ccccc4Cl)cc21)C(=O)NC3=O [Wee1 Inhibitor II],scaled lipid accumulation score,[2],≤ 0
Cn1cc(C2=C(c3ccc(Cl)cc3Cl)C(=O)NC2=O)c2ccccc21 [listing 2 of 5 here],scaled lipid accumulation score,[4],0.035
same,scaled lipid accumulation score,[5],≤ -0.009 and 0.379
same,scaled lipid accumulation score,[1],0.225
same,scaled lipid accumulation score,[2],0.555
same,scaled lipid accumulation score,[3],0.564
Cn1cc(C2=C(c3c4n(c5ccccc35)CCC(CN)C4)C(=O)NC2=O)c2ccccc21 (configuration not stated) [Bisindoylmaleimide X HCl salt (Ro 31-8425) (0.4 mM)],scaled lipid accumulation score,[5],0.132
Cn1cc(C2=C(c3cn(CCCSC(=N)N)c4ccccc34)C(=O)NC2=O)c2ccccc21 [Bisindolylmaleimide IX (mesylate)],scaled lipid accumulation score,[6],≤ 0
Cn1cc(C2=C(c3cn(CCCSC(=N)N)c4ccccc34)C(=O)NC2=O)c2ccccc21 [Ro 31-8220 mesylate],scaled lipid accumulation score,[3],≤ -0.001
Cn1cc(C2=C(c3cn(CCCSC(=N)N)c4ccccc34)C(=O)NC2=O)c2ccccc21,scaled lipid accumulation score,[4],0.068
same,scaled lipid accumulation score,[5],0.267
same,scaled lipid accumulation score,[1],≤ 0
same,scaled lipid accumulation score,[2],≤ 0
same,scaled lipid accumulation score,[3],0.848
same,scaled lipid accumulation score,library stock concentration: 10.9 mM,0.832
Cn1cc(C2=C(c3c4n(c5ccccc35)CCC(CN)C4)C(=O)NC2=O)c2ccccc21 (configuration not stated) [Bisindoylmaleimide X  HCl salt (Ro 31-8425) (10 mM)],scaled lipid accumulation score,[3],≤ -0.005
Cn1cc(C2=C(c3ccc(Cl)cc3Cl)C(=O)NC2=O)c2ccccc21 [listing 3 of 5 here],scaled lipid accumulation score,[3],1.03 (active)
Cn1cc(C2=C(c3ccc(Cl)cc3Cl)C(=O)NC2=O)c2ccccc21 [listing 4 of 5 here],scaled lipid accumulation score,[3],1.37 (active)
Cn1cc(/C=C2\C(=O)Nc3cccnc32)c2ccccc21,scaled lipid accumulation score,[5],≤ -0.005
same,scaled lipid accumulation score,[1],0.002
same,scaled lipid accumulation score,[3],≤ -0.001 and ≤ -0.005
O=C1NC(=O)C(c2cn(CCCO)c3ncccc23)=C1c1cnccn1 [GSK-3b Inhibitor XI],scaled lipid accumulation score,[2],0.065
Cn1cc(C2=C(c3ccc(Cl)cc3Cl)C(=O)NC2=O)c2ccccc21 [listing 5 of 5 here],scaled lipid accumulation score,[1],1.13 (active)
same,scaled lipid accumulation score,[3],1.17 (active)
Cn1cc(C2=C(c3cn(CCCN)c4ccccc34)C(=O)NC2=O)c2ccccc21 [Bisindolylmaleimide VIII (acetate)],scaled lipid accumulation score,[6],≤ 0
CCCCCCCCCCCCCCCC(=O)OCC [Palmitic Acid ethyl ester],scaled lipid accumulation score,[6],≤ 0
C[N+]1(C)C[C@H](O)C[C@H]1C(=O)[O-] [Betonicine],scaled lipid accumulation score,,≤ 0
CCCCC[C@H](O)/C=C/[C@H]1CCC(=O)[C@@H]1C/C=C\CCCC(=O)O [11-deoxy Prostaglandin E2],scaled lipid accumulation score,[6],0.072
CC[C@H](CO)Nc1nc(NCc2ccccc2O)c2ncn(C(C)C)c2n1 [Olomoucine II],scaled lipid accumulation score,[2],0.299
NC1=N[C@@]2(c3cc(NC(=O)c4ccc(F)cn4)ccc3F)COC[C@H]2CS1,scaled lipid accumulation score,[2],0.012
same,scaled lipid accumulation score,[3],0.209
C[C@]12CCC(=O)C=C1CC[C@@H]1[C@@H]2[C@@H](O)C[C@@]2(C)[C@H]1CC[C@]2(O)C(=O)COP(=O)(O)O [Hydrocortisone phosphate triethylamine],scaled lipid accumulation score,library stock concentration: 3.1 mM,≤ -0.001
CCOc1nc2cccc(C(=O)O)c2n1Cc1ccc(-c2ccccc2-c2noc(=O)[nH]2)cc1 [Azilsartan],scaled lipid accumulation score,[2],≤ 0
same,scaled lipid accumulation score,[3],≤ 0
CCCCC[C@H](O)/C=C/[C@H]1C(=O)C[C@H](O)[C@@H]1C/C=C/CCCC(=O)O [5-trans Prostaglandin D2],scaled lipid accumulation score,[6],≤ 0
COC(=O)C1=C(C)NC(C)=C(C(=O)OCCCN2CCC(c3ccccc3)(c3ccccc3)CC2)[C@@H]1c1cccc([N+](=O)[O-])c1 [(R)-(-)-Niguldipine hydrochloride],scaled lipid accumulation score,[3],≤ -0.006
C=C1C(=O)O[C@H]2[C@H]1CC/C(C)=C/CC[C@@]1(C)O[C@@H]21 [Parthenolide],scaled lipid accumulation score,,0.539
same,scaled lipid accumulation score,[3],0.317 and 0.269
same,scaled lipid accumulation score,library stock concentration: 20.1 mM,0.417
C=C1C(=O)OC2CC1C(OC(C)=O)C/C(C)=C/CC/C(C)=C/CC[C@]2(C)O (some centres not stated) [Crassin acetate],scaled lipid accumulation score,[3],1.04 (active)
C=C1C(=O)O[C@H]2[C@H]1CC/C(C)=C/CC[C@@]1(C)O[C@@H]21 [(-)-Parthenolide],scaled lipid accumulation score,[2],0.099
same,scaled lipid accumulation score,[3],0.534
C=C1C(=O)O[C@@H]2/C=C(\C)CC/C=C(\C)CC[C@@H]12 [Costunolide],scaled lipid accumulation score,[2],≤ 0
same,scaled lipid accumulation score,[3],0.163 and ≤ -0.001
CCCCCCCC/C=C\CCCCCCCCOC[C@H](COP(=O)([O-])OCC[N+](C)(C)C)OC(C)=O,scaled lipid accumulation score,[6],≤ -0.018
CC(=O)NCC(=O)N[C@H](CCC(=O)O)C(=O)O [N-Acetylglycyl-D-glutamic acid],scaled lipid accumulation score,[3],≤ 0
CN(C)CCCN1c2ccccc2CCc2ccccc21.Cl [Imipramine hydrochloride],scaled lipid accumulation score,[3],1.1 (active)
CN(C)CCCN1c2ccccc2CCc2ccccc21 [Imipramine hydrochloride],scaled lipid accumulation score,,0.652
same,scaled lipid accumulation score,library stock concentration: 6.3 mM,0.714
same,scaled lipid accumulation score,[3],0.59
CN(CCCN1c2ccccc2CCc2ccccc21)CC(=O)c1ccc(Cl)cc1,scaled lipid accumulation score,[3],0.191
CN(C)CCCN1c2ccccc2CCc2ccc(Cl)cc21 [Clomipramine HCl],scaled lipid accumulation score,[2],0.402
CN(C)CCCN1c2ccccc2CCc2ccc(Cl)cc21.Cl [Clomipramine hydrochloride] [listing 1 of 3 here],scaled lipid accumulation score,[3],1.31 (active)
CN(C)CCCN1c2ccccc2CCc2ccccc21 [Imipramine HCl],scaled lipid accumulation score,library stock concentration: 7.1 mM,0.618
CN(C)CCCN1c2ccccc2CCc2ccc(Cl)cc21.Cl [Clomipramine hydrochloride] [listing 2 of 3 here],scaled lipid accumulation score,[3],1.01 (active)
CN(C)CCCN1c2ccccc2CCc2ccccc21,scaled lipid accumulation score,[3],0.493
CN(C)CCCN1c2ccccc2CCc2ccc(Cl)cc21 [Clomipramine hydrochloride],scaled lipid accumulation score,library stock concentration: 5.7 mM,0.836
CN(C)CCN1C(=O)c2ccccc2N(C)c2ccccc21 [Dibenzepine HCl],scaled lipid accumulation score,library stock concentration: 6.8 mM,≤ 0
CN(C)CCCN1c2ccccc2CCc2ccc(Cl)cc21.Cl [Clomipramine hydrochloride] [listing 3 of 3 here],scaled lipid accumulation score,,0.968 (active)
CN(C)CCCN1c2ccccc2CCc2ccc(Cl)cc21,scaled lipid accumulation score,[3],0.755
CN(CCCN1c2ccccc2CCc2ccccc21)CC(=O)c1ccc(Cl)cc1 [Lofepramine],scaled lipid accumulation score,[3],0.323
C[C@@H]1CC[C@@]2(OC1)O[C@H]1C[C@H]3[C@@H]4CC=C5C[C@@H](O)CC[C@]5(C)[C@H]4CC[C@]3(C)[C@H]1[C@@H]2C [Diosgenin],scaled lipid accumulation score,[3],≤ -0.027
CCCCCCCCCCCCCCCC(=O)OC[C@@H](O)COP(=O)(O)O [1-Palmitoyl Lysophosphatidic Acid (sodium salt)],scaled lipid accumulation score,[6],0.001
CCCCCCCCCCCCCCCCOC[C@H](CO)SC(C)=O [2-thio-Acetyl MAGE],scaled lipid accumulation score,[6],≤ 0
"CCCCCC/C=C/C=C\CCCCCCCC(=O)O [9(Z),11(E)-Conjugated Linoleic Acid]",scaled lipid accumulation score,[6],0.029
CCCCCNC(=N)N/N=C/c1c[nH]c2ccc(OC)cc12,scaled lipid accumulation score,[3],0.13
CCCCCNC(=N)N/N=C/c1c[nH]c2ccc(OC)cc12 [Tegaserod],scaled lipid accumulation score,[3],≤ -0.027
CCCCCNC(=N)N/N=C/c1c[nH]c2ccc(OC)cc12 [Tegaserod maleate],scaled lipid accumulation score,[3],≤ -0.027
Cc1cc(-c2ccc(/N=N/c3ccc4c(S(=O)(=O)O)cc(S(=O)(=O)O)c(N)c4c3O)c(C)c2)ccc1/N=N/c1ccc2c(S(=O)(=O)O)cc(S(=O)(=O)O)c(N)c2c1O,scaled lipid accumulation score,[3],0.033
CCCCC[C@H](O)/C=C/[C@@H]1[C@H](C/C=C\CCCC(=O)O)[C@H](O)C[C@H]1O [8-iso Prostaglandin F2.beta.],scaled lipid accumulation score,[6],0.004
CN(C)CCCN1c2ccccc2CCc2ccc(Cl)cc21.Cl [Clomipramine HCl],scaled lipid accumulation score,[3],0.83 (active)
CC[N+]1(C)C2CCC1CC(OC(=O)C1CCC(C(=O)OC3CC4CCC(C3)[N+]4(C)CC)(c3ccccc3)c3ccccc31)C2 (stereo not drawn) [beta- Belladonnine dichloroethylate],scaled lipid accumulation score,,≤ 0
Cc1c(C(N)=O)cc([N+](=O)[O-])cc1[N+](=O)[O-] [Dinitolmide],scaled lipid accumulation score,[2],≤ 0
same,scaled lipid accumulation score,[3],≤ -0.001 and ≤ -0.027
NC1CONC1=O (racemic) [DL-Cycloserine],scaled lipid accumulation score,[3],≤ 0
COc1cc2nc(N(C)CCCNC(=O)C3CCCO3)nc(N)c2cc1OC (configuration not stated),scaled lipid accumulation score,[3],≤ 0
COc1cc2nc(N3CCN(C(=O)c4ccco4)CC3)nc(N)c2cc1OC [Prazosin],scaled lipid accumulation score,[3],1 (active)
COc1cc2nc(N3CCN(C(=O)c4ccco4)CC3)nc(N)c2cc1OC.Cl [Prazosin hydrochloride],scaled lipid accumulation score,[3],1.35 (active)
COc1cc2nc(N(C)CCCNC(=O)C3CCCO3)nc(N)c2cc1OC (configuration not stated) [Alfluzocin],scaled lipid accumulation score,[3],0.025
COc1cc2nc(N3CCN(C(=O)C4CCCO4)CC3)nc(N)c2cc1OC (configuration not stated) [Terazosin],scaled lipid accumulation score,library stock concentration: 9.6 mM,≤ 0
same,scaled lipid accumulation score,[3],0.162
COc1cc2nc(N3CCN(C(=O)C4CCCO4)CC3)nc(N)c2cc1OC (configuration not stated) [Terazosin hydrochloride],scaled lipid accumulation score,,≤ 0
same,scaled lipid accumulation score,[3],≤ -0.006
COc1cc2nc(N(C)CCCNC(=O)C3CCCO3)nc(N)c2cc1OC (configuration not stated) [Alfuzosin hydrochloride],scaled lipid accumulation score,,≤ 0
same,scaled lipid accumulation score,[3],0.274
COc1cc2nc(N(C)CCCNC(=O)C3CCCO3)nc(N)c2cc1OC (configuration not stated) [Alfluzosin],scaled lipid accumulation score,library stock concentration: 5.1 mM,≤ 0
COc1cc2nc(N3CCN(C(=O)C4COc5ccccc5O4)CC3)nc(N)c2cc1OC (configuration not stated) [Doxazosin mesylate],scaled lipid accumulation score,,≤ 0
same,scaled lipid accumulation score,library stock concentration: 4.4 mM,0.151
same,scaled lipid accumulation score,[3],0.85
COc1cc2nc(N3CCN(C(=O)c4ccco4)CC3)nc(N)c2cc1OC [Prazocin],scaled lipid accumulation score,library stock concentration: 13 mM,1.03 (active)
COc1cc2nc(N(C)CCCNC(=O)C3CCCO3)nc(N)c2cc1OC (configuration not stated) [Alfuzosin HCl],scaled lipid accumulation score,[2],≤ 0
same,scaled lipid accumulation score,[3],≤ 0
COc1cc2nc(N3CCN(C(=O)C4COc5ccccc5O4)CC3)nc(N)c2cc1OC (configuration not stated) [Doxazosin],scaled lipid accumulation score,[3],0.539
COc1cc2nc(N3CCN(C(=O)C4CCCO4)CC3)nc(N)c2cc1OC (configuration not stated) [Terazosin HCl],scaled lipid accumulation score,[2],≤ 0
same,scaled lipid accumulation score,[7],0.009
same,scaled lipid accumulation score,[3],≤ 0
COc1cc2nc(N3CCN(C(=O)c4ccco4)CC3)nc(N)c2cc1OC [Prazosin HCl],scaled lipid accumulation score,[7],0.728
COc1cc2nc(N3CCN(C(=O)C4COc5ccccc5O4)CC3)nc(N)c2cc1OC (configuration not stated) [Doxazosin Mesylate],scaled lipid accumulation score,[2],≤ 0
same,scaled lipid accumulation score,[3],0.473
COc1cc2nc(N3CCN(C(=O)c4ccco4)CC3)nc(N)c2cc1OC [Prazosin hydrochloride],scaled lipid accumulation score,,0.676
same,scaled lipid accumulation score,library stock concentration: 4.8 mM,0.682
same,scaled lipid accumulation score,[3],0.361 and 0.672
